Screens as filed in PubChem BioAssay.
Rows were chosen to be rich in hits. Some 1.1% of all compounds tested hit in one or more screens of this group.
DSG3 Ab inh = blocks pemphigus antibody binding to human desmoglein-3; P32926; DSG3-coupled beads, scFv-anti-DSG3-GFP binding, flow cytometry; stronger effect = lower value; binding (percent of control), % at 10 µM; 310,000 tested, 0.48% active;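 active = binding more than 3 SD below its plate's average and above zero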;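 also: hits lower antibody fragment binding to DSG3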
AI-2 QS modul = modulates the Vibrio harveyi AI-2 quorum sensing system | Vibrio harveyi JMH597 AI-2 luminescence/OD600 ratio, 9 h; stronger effect = lower value; strain lacks LuxN and CqsS sensors; 0 = neutral-control median | activity change, % at 7.5 µM | 300,000 tested, 0.4% active; in the data active = activity change below about -75%, passing the limit was not always enough;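 also: luminescence divided by OD600 gain over 9 h not by final OD600 alone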
VLA-4 inh = inhibition in a human VLA-4 binding assay; 330,000 tested, 0.2% active; AID 2557; inhibition, % (about 7 µM as worked out from the volumes in the protocol); VLA-4 expressing cells, ligand binding flow cytometry; in the data active = inhibition above about 50%
NTR1 ag = agonists of human neurotensin receptor NTR1; activation, % at 20 µM; 330,000 tested, 0.17% active; NTR1-U2OS beta-arrestin-GFP spot imaging, agonist mode; P30989;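 active = activation at or above 40% of the spot to cytoplasm intensity ratio, with at least 20 cells analyzed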;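 also: 0% = DMSO without peptide and 100% = 100 nM NTR1 peptide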
VLA-4 mod pick = confirmation of allosteric modulators of human VLA-4 integrin | shares compounds with VLA-4 inh | U937 cells, HUTS-21 LIBS mAb binding, flow cytometry; LDV ligand present at threefold Kd | inhibition, % at 6.7 µM | 1,300 tested, 2% active | AID 2813; in the data active = inhibition above about 40%;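 also: 0% = ligand without compound and 100% = no ligand background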
Numbers without * were called inactive.

Results for CNc1oc(-c2ccco2)nc1C#N ?
DSG3 Ab inh: 98; AI-2 QS modul: 24; VLA-4 inh: 2; NTR1 ag: 0

What do the screens show for `O=C(Nc1ccc(F)cc1)NC1(C(=O)NCc2ccco2)CCCCC1`?
DSG3 Ab inh: 99; AI-2 QS modul: 18; VLA-4 inh: 52*; NTR1 ag: 0; VLA-4 mod pick: 4

How did Cc1c(Cl)cccc1NC(=S)NC(=O)c1ccccc1 do in these assays?
DSG3 Ab inh: 135

What do the screens show for `CC(C)(C)NCC(O)CON=C1c2ccccc2-c2ccccc21` (stereo unspecified)?
DSG3 Ab inh: 102; AI-2 QS modul: 3; VLA-4 inh: 55*; NTR1 ag: 0; VLA-4 mod pick: -8

How did COc1ccccc1-c1sc2ccccc2c1-c1ccc(OCCN2CCOCC2)cc1 do in these assays?
DSG3 Ab inh: 104; NTR1 ag: 5; VLA-4 mod pick: 0

Results for COc1ccccc1/C=N/OCc1ccc(C#N)cc1 ?
DSG3 Ab inh: 113; AI-2 QS modul: 25; VLA-4 inh: 3; NTR1 ag: 0

How did O=c1c2[nH]c3ccc(Br)cc3c2ncn1Cc1ccncc1 do in these assays?
AI-2 QS modul: 8; VLA-4 inh: 6; NTR1 ag: -1; VLA-4 mod pick: -9

Results for Cc1ccc(S(=O)(=O)NCC(=O)NCC(=O)N(C)Cc2ccc(Br)s2)cc1C ?
DSG3 Ab inh: 105

What do the screens show for `O=C(c1cc(-c2ccc(Cl)cc2)n(-c2ccc(Cl)cc2)n1)N1CCOCC1`?
DSG3 Ab inh: 103; AI-2 QS modul: 13; VLA-4 inh: 92*; NTR1 ag: 4; VLA-4 mod pick: 5

Results for Cc1ccccc1NS(=O)(=O)c1ccc(S(=O)(=O)N2CCCC2)cc1 ?
DSG3 Ab inh: 101

Results for CC(=O)c1ccc(N/N=C(/C(N)=O)C2=NC(C)(C)Cc3ccccc32)cc1 ?
DSG3 Ab inh: 118; AI-2 QS modul: 9; VLA-4 inh: -24; NTR1 ag: 1

How did O=S(=O)(Nc1ncccn1)c1ccc(F)cc1 do in these assays?
DSG3 Ab inh: 101; AI-2 QS modul: 5; VLA-4 inh: 5; NTR1 ag: 0; VLA-4 mod pick: 4

How did Cc1ccc2c(C)c(C(=O)Nc3c(C)n(C)n(-c4ccccc4)c3=O)oc2c1 do in these assays?
DSG3 Ab inh: 109; AI-2 QS modul: -6; VLA-4 inh: 9; NTR1 ag: -1; VLA-4 mod pick: -10

What do the screens show for `Cc1c(NC(=O)Nc2ccc(Cl)c(Cl)c2)c(=O)n(-c2ccccc2)n1C`?
DSG3 Ab inh: 103; VLA-4 inh: 65*; NTR1 ag: 0; VLA-4 mod pick: 8

Results for Cc1ccccc1-n1c(SCC(=O)NC2CC2)nc2ccccc2c1=O ?
DSG3 Ab inh: 98

How did C/C(=N/NC(=O)Cc1cccc2ccccc12)c1cccs1 do in these assays?
DSG3 Ab inh: 99; AI-2 QS modul: 15; VLA-4 inh: 0; NTR1 ag: -3

What do the screens show for `CC(C)C(NC(=O)c1ccccc1F)C(=O)NCc1ccccc1` (stereo unspecified)?
DSG3 Ab inh: inconclusive; AI-2 QS modul: 12; VLA-4 inh: 52*; NTR1 ag: -1; VLA-4 mod pick: -7

What do the screens show for `COc1ccc(C(=O)NCc2c(C)nn(Cc3ccccc3)c2C)cc1S(=O)(=O)N1CCOCC1`?
DSG3 Ab inh: 107; VLA-4 inh: -2; NTR1 ag: 0

How did COc1ccc(-c2nc3scc(-c4ccc(OC)c(OC)c4)c3c(=O)o2)cc1 do in these assays?
DSG3 Ab inh: 94; AI-2 QS modul: -1; VLA-4 inh: 84*; NTR1 ag: 0; VLA-4 mod pick: 7

What do the screens show for `COCCNC(=O)/C(C#N)=C/c1ccc(C(=O)O)cc1`?
DSG3 Ab inh: 97; AI-2 QS modul: 26; VLA-4 inh: 2; NTR1 ag: 1; VLA-4 mod pick: 7

Results for O=C(Nc1ccc(N2CCN(C(=O)c3ccccc3)CC2)cc1)c1ccc(Br)o1 ?
DSG3 Ab inh: 107; AI-2 QS modul: 8; VLA-4 inh: -13; NTR1 ag: 2

How did COc1cccc(C(=O)NN2CC(O)=C(c3nc4ccccc4s3)C2=N)c1 do in these assays?
DSG3 Ab inh: 101; AI-2 QS modul: -1; VLA-4 inh: 2; NTR1 ag: 1

What do the screens show for `Cc1c(S(=O)(=O)N2CCCC(C)C2)c(=O)n(C)c(=O)n1C` (stereo unspecified)?
DSG3 Ab inh: 100; AI-2 QS modul: 0; VLA-4 inh: 7; NTR1 ag: -1

Results for CCc1ccc(/C=C2/C(=O)NC(=O)N2C(C)=O)cc1 ?
DSG3 Ab inh: 111; AI-2 QS modul: 21; VLA-4 inh: 9; NTR1 ag: 0

What do the screens show for `O=C(O)COc1ccc(NC(=O)C(c2ccccc2)c2ccccc2)cc1`?
DSG3 Ab inh: 96; AI-2 QS modul: 11; VLA-4 inh: 8; NTR1 ag: 0

Results for O=C1c2c(O)cc(O)cc2O[C@H](c2ccc(O)cc2)[C@H]1O ?
DSG3 Ab inh: 96; AI-2 QS modul: 10; VLA-4 inh: 50*; NTR1 ag: -1; VLA-4 mod pick: 6

What do the screens show for `CN1CC(=O)Nc2ccc(Br)cc2C1=O`?
DSG3 Ab inh: 59; AI-2 QS modul: 14; VLA-4 inh: 52*; NTR1 ag: 0; VLA-4 mod pick: 2

Results for CCOc1ccc(NC(=O)Cn2c(=O)oc3cc(Cl)ccc32)cc1 ?
DSG3 Ab inh: 87; AI-2 QS modul: 32; VLA-4 inh: 0; NTR1 ag: 1; VLA-4 mod pick: 5

How did C[C@H]1CN([C@@H](C)CO)C(=O)CCCn2nncc2CO[C@@H]1CN(C)C(=O)c1ccc2ccn(C)c2c1 do in these assays?
DSG3 Ab inh: 102

What do the screens show for `CS(=O)(=O)c1ccc2nc(NC(=O)c3ccco3)sc2c1`?
DSG3 Ab inh: 93; AI-2 QS modul: 38; VLA-4 inh: 18; NTR1 ag: 1

Results for CCOc1ccc(NC(=O)Cn2c(=O)oc3ccccc32)cc1 ?
DSG3 Ab inh: 104; AI-2 QS modul: 1; VLA-4 inh: 0; NTR1 ag: 0

How did COc1ccc(C2C3=C(CC(C)(C)CC3=O)Oc3ncn(CCCn4ccnc4)c(=N)c32)cc1 (stereo unspecified) do in these assays?
DSG3 Ab inh: 108; AI-2 QS modul: -1; VLA-4 inh: 90*; NTR1 ag: 2; VLA-4 mod pick: 8

What do the screens show for `CC(=O)Nc1nnc(-c2ccc(Cl)s2)o1`?
DSG3 Ab inh: 96; AI-2 QS modul: 2; VLA-4 inh: 18; NTR1 ag: -3
